Reference: PMC4336329 (PLoS ONE, 2015)
In all, about 310,000 compounds went through this assay and about 14,000 (4.5%) showed an effect of 50% or more. Effects have a minus sign here. This is one part of a sample in which strong results are shown more often than they occur.

Molecular target: human ether-à-go-go-related gene (hERG) potassium channel (human, UniProt Q12809)
Assay: primary screen, population patch clamp on CHO cells stably expressing hERG; higher = less effect of the substance
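Note: peak tail current of the secondary pulse compared with the same well before compound.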

Chain of human ether-à-go-go-related gene (hERG) potassium channel (Q12809 whole entry, looked up): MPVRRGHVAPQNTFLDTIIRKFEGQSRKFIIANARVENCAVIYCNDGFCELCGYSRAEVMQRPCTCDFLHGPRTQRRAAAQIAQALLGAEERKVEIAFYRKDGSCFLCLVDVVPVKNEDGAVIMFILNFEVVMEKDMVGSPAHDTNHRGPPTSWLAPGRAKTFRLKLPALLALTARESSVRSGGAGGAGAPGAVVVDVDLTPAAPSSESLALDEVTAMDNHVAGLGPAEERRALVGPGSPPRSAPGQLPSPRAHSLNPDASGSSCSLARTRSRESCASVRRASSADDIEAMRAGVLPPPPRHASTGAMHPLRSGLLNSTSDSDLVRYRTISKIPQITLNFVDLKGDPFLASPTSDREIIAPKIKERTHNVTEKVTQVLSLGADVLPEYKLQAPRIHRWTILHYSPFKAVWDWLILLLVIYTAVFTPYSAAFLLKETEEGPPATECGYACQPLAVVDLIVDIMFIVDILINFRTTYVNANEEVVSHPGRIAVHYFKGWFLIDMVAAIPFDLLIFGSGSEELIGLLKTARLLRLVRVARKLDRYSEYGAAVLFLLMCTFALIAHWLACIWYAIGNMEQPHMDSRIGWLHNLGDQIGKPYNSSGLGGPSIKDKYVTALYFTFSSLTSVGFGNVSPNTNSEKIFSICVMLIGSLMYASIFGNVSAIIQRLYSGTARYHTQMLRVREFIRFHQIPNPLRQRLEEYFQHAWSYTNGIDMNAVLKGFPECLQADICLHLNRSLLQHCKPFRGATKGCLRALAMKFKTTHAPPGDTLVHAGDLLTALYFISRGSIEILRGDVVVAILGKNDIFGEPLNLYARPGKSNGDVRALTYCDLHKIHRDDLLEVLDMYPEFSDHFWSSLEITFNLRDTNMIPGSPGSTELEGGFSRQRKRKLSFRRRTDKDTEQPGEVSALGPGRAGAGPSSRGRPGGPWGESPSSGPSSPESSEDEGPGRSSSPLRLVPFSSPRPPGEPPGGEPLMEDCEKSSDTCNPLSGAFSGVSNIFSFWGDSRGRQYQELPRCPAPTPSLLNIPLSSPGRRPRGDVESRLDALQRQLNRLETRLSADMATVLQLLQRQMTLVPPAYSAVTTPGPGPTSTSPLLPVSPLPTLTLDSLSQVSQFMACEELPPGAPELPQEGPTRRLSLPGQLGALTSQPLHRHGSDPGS

Structure (SMILES)	hERG current change (%, negative = inhibition) at 10uM
CCCN1CCN(CCCNC(=O)C2CCN(c3nnc(-n4cccc4)s3)CC2)CC1	-14.4%
Cc1ccc(N2CCN(c3cc(C)nc4nc(C)nn34)CC2)c(C)c1	-72.6%
COc1cccc(/C=N/NC(=O)CN(C2=NS(=O)(=O)c3ccccc32)c2ccccc2)c1	0.919%
Cn1c(=O)c2c(nc(CN3CCN(c4ccccc4)CC3)n2CCc2ccccc2)n(C)c1=O	-33.7%
Cc1ccc(N2C(=O)C(CN3CCCC3)C2c2ccccc2)cc1 (stereo not shown)	-78.5%
O=C(c1cc(F)c(F)cc1Cl)N1CCN(CCc2ccccc2)CC1	-71.6%
O=C(CCn1nc(-c2ccc(Cl)cc2)ccc1=O)NCc1ccccn1	-32%
Cc1cccc(-c2nnc3n2N=C(c2ccccc2Br)CS3)c1	-14.4%
COc1ccc(OCCn2cnc3ccccc32)cc1	0.789%
O=C(NCC1CCN(Cc2ccccc2F)CC1)Nc1cc(F)ccc1F	-59.9%
Cc1sc2nc(CN3CCOCC3)nc(NS(=O)(=O)c3ccccc3)c2c1C	9.1%
O=C1c2ccccc2C(O)(Cc2ccccc2)N1Cc1ccco1 (stereo not shown)	10.1%
COc1cc2nc(CN3CCN(C(c4ccccc4)c4ccccc4)CC3)[nH]c(=O)c2cc1OC	1.59%
O=c1nc2ccccc2c2n1CC(CN1CCN(c3ccccc3F)CC1)N2 (stereo not shown)	-50.3%
CCOC(=O)c1cccc(NC(=O)CSc2nnc(-c3ccoc3C)n2CCOC)c1	-19.7%
COC(C(=O)N/N=C(\C)CC(=O)Nc1ccc(Cl)cc1C)c1ccccc1 (stereo not shown)	-10.5%
CCOc1ccc(N2CC(C(=O)Nc3nnc(Cc4ccccc4)s3)CC2=O)cc1 (stereo not shown)	4.73%
COc1ccc(N(Cc2ccccc2)N=O)cc1	-23.3%
CC(C)N(Cc1nc(-c2ccc(Cl)cc2)no1)C(=O)CCC1CCCC1	-7.81%
O=S(=O)(c1ccc(Cl)cc1)N1CCCN(c2ccc(C(F)(F)F)cn2)CC1	-23.3%
Cc1cccn2c(=O)c3cc(C(N)=S)c(=N)n(CCCN4CCOCC4)c3nc12	-87.6%
CCOC(=O)c1cnc2ccc(Br)cc2c1NCCO	-9.88%
O=c1c2oc3ccccc3c2[nH]c(=S)n1-c1ccc(F)cc1	25.3%
Cn1ccnc1SCC(=O)c1cccc(C(F)(F)F)c1	-27.8%
COc1ccccc1CNC(=O)c1cc(-c2ccccc2C)nn1CC1CC(c2cccnc2)=NO1 (stereo not shown)	-2.89%
